Laboratory results reported in PubChem BioAssay (EPA / NIEHS).
The source made the active and inactive calls. Rule for the calls: active = hit-call score of the fitted dose curve at least 0.9, where 1 is the maximum; inactive = score below 0.9.

Columns and labels:
[1] = APR_HepG2_CellLoss_72hr: Apredica 72-hour HepG2 Assay for Cell Loss (AID 2282915); details: high-content imaging
Procedure, shortened: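 HepG2 cells exposed 72 h to compound at 0.39–200 uM (10 concentrations, duplicate) in 0.5% DMSO. Fixed with 3.7% formaldehyde and Hoechst 33342-stained. Imaged at 20x; nuclear count gives cell number, fitted bidirectionally versus DMSO.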

[2] = APR_HepG2_P-H2AX_72hr: Apredica 72-hour HepG2 Assay for H2AX Phosphorylation (AID 2282916); details: imaging, actives raise or lower the signal;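 note: phospho-histone H2A.x immunostain intensity per cell marking DNA damage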
Procedure, shortened: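 Phospho-histone H2A.x immunofluorescence, multiplexed with Hoechst and c-Jun, quantified by high-content imaging. Compounds applied to HepG2 for 72 h across ten concentrations (0.39–200 uM, 0.5% DMSO), in duplicate; DMSO baseline.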

[3] = APR_HepG2_MitoMembPot_72hr: Apredica 72-hour HepG2 Assay for Mitochondrial Membrane Potential (AID 2282917); details: imaging, actives raise or lower the signal
Procedure, shortened: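 HepG2 cells dosed 72 hr with compound at 0.39–200 uM in duplicate, 0.5% v/v DMSO final. Mitochondria stained with 250 nM MitoTracker Red CMXRos for 30 min before formaldehyde fixation, imaged by high-content fluorescence; bidirectional fit versus DMSO.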

[4] = APR_HepG2_MitoticArrest_72hr: Apredica 72-hour HepG2 Assay for Mitotic Arrest (AID 2282918); details: high-content imaging, actives raise or lower the signal
Procedure, shortened: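 HepG2 cells treated 72 h at 0.39–200 uM, 0.5% DMSO final; formaldehyde-fixed, stained with Hoechst 33342 and phospho-histone H3 antibody, imaged by high-content fluorescence; bidirectional fit versus DMSO.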

[5] = APR_HepG2_MicrotubuleCSK_72hr: Apredica 72-hour HepG2 Assay for Microtubule CSK Stabilty (AID 2282919); details: HepG2 microtubule cytoskeleton, high-content imaging, actives raise or lower the signal
Procedure, shortened: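 HepG2, 72 hr cmpd exposure, 0.39–200 uM (10 pts, duplicate), 0.5% DMSO. 3.7% formaldehyde fix, 0.5% Triton perm, anti-alpha-tubulin/Cy5 plus Hoechst. HCS fluorescence intensity; bidirectional fit vs DMSO baseline; taxol as positive control.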

[6] = APR_HepG2_StressKinase_72hr: Apredica 72-hour HepG2 Assay for Stress Kinase (AID 2282921); details: HepG2 stress kinase (phospho-c-Jun) imaging, actives raise or lower the signal
Procedure, shortened: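 Stress kinase signal is phospho-c-Jun immunofluorescence (1:500 primary, Cy3 secondary) in fixed, permeabilized human HepG2 cells imaged at 20x. Exposure lasted 72 hr over ten concentrations from 0.39 to 200 uM, 0.5% DMSO, in duplicate. Bidirectional fit versus DMSO.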

[7] = APR_HepG2_StressKinase_24hr: Apredica 24-hour HepG2 Assay for Stress Kinase (AID 2282922); details: HepG2 stress kinase (phospho-c-Jun) imaging, actives raise or lower the signal
Procedure, shortened: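 Read-out: phospho-c-Jun immunofluorescence (Cy3 secondary) quantified by high-content imaging at 20x, nuclei defined by Hoechst 33342. Human HepG2 liver cells dosed 24 hr, 0.39–200 uM, DMSO 0.5% v/v; gain or loss of signal fitted relative to DMSO.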

[8] = APR_HepG2_p53Act_72hr: Apredica 72-hour HepG2 Assay for p53 Activation (AID 2282923); details: high-content imaging, actives raise or lower the signal;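 note: average cellular p53 protein immunofluorescence intensity in HepG2 cells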
Procedure, shortened: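 After 72 h with compound (ten points, 0.39 to 200 uM, final DMSO 0.5% v/v), fixed HepG2 cells were labelled with sheep anti-p53 and Hoechst 33342 and imaged; gain or loss versus DMSO scored.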

[9] = APR_HepG2_MitoMass_72hr: Apredica 72-hour HepG2 Assay for Mitochondrial Mass (AID 2282924); details: high-content imaging, actives raise or lower the signal;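 note: MitoTracker Red CMXRos stain intensity per cell imaged as mitochondrial mass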
Procedure, shortened: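 Read-out: MitoTracker Red fluorescence intensity from automated imaging (20x, six fields per well) in human HepG2 liver cells. Dosing ran 72 hr, 0.39–200 uM, 0.5% DMSO; bidirectional curve fitting versus DMSO baseline.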

[10] = APR_HepG2_NuclearSize_72hr: Apredica 72-hour HepG2 Assay for Nuclear Size (AID 2282925); details: high-content imaging, actives raise or lower the signal
Procedure, shortened: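 Read-out: nuclear diameter from Hoechst 33342 images (ArrayScan, 20x, six fields/well), via cell-cycle image analysis. HepG2 were dosed 0.39–200 uM for 72 hr in 0.5% DMSO. Bidirectional fit relative to DMSO.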

[11] = ATG_CRE_CIS: Attagene CIS-FACTORIAL HepG2 Assay for human cAMP Responsive Element (CRE) binding protein 3 (AID 2282926); details: HepG2 CRE cis-reporter, Attagene multiplexed mRNA; actives raise or lower the signal
Procedure, shortened: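 Induced reporter mRNA from a CRE cis element, measured in HepG2 among many multiplexed units at 24 h. Detection used RT-PCR plus capillary electrophoresis of fluorescent fragments; DMSO served as negative control.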

[12] = target: CCAAT/enhancer-binding protein beta (Homo sapiens) (UniProt P17676); assay: ATG_C_EBP_CIS: Attagene CIS-FACTORIAL HepG2 Assay for human CCAAT/Enhancer Binding Protein (C/EBP) beta (AID 2282927); details: HepG2 Attagene cis-factorial transcription factor reporter; actives raise or lower the signal
CCAAT/enhancer-binding protein beta (Homo sapiens), sequence (P17676 whole entry, looked up): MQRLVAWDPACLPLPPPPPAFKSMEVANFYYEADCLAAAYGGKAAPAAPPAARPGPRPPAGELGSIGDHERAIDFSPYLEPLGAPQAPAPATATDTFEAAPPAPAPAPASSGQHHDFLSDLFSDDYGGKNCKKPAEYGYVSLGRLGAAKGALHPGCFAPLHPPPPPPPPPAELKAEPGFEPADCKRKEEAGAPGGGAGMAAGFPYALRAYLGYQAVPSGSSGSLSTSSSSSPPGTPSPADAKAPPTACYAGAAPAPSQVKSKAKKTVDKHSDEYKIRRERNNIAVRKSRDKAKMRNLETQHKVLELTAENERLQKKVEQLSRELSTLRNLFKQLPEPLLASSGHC
Procedure, shortened: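 HepG2, transient MRTU transfection, 24 h treatment. RT-PCR plus CE fluorescence; DMSO negative control, bidirectional fit.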

[13] = ATG_CMV_CIS: Attagene CIS-FACTORIAL HepG2 Assay for human CMV (Internal Marker) (AID 2282928); details: HepG2 CMV promoter reporter, transcription factor profiling; actives raise or lower the signal;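 note: endpoint acts as a background internal control marker rather than a target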
Procedure, shortened: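 Reporter transcripts from transfected HepG2 cells are isolated after 24 h of chemical dosing, reverse-transcribed and amplified. Fragments labeled with 6-FAM are cut with HpaI and quantified by capillary electrophoresis; DMSO defines baseline.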

[14] = ATG_DR4_LXR_CIS: Attagene CIS-FACTORIAL HepG2 Assay for human Liver X Receptor (LXR), DR4 submotif (AID 2282929); details: HepG2 Attagene DR4 cis-reporter, mRNA transcription; actives raise or lower the signal
Procedure, shortened: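 Total RNA from 24 h-treated, MRTU-transfected HepG2 cells underwent reverse transcription, PCR, fluorescent primer extension and restriction digestion before capillary electrophoresis. Both increases and decreases in reporter signal were fitted against DMSO.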

[15] = target: Aryl hydrocarbon receptor (Homo sapiens) (UniProt P35869); assay: ATG_Ahr_CIS: Attagene CIS-FACTORIAL HepG2 Assay for human Aryl Hydrocarbon Receptor (Ahr) (AID 2282930); details: HepG2 AhR cis-factorial reporter transcription; actives raise or lower the signal
Aryl hydrocarbon receptor (Homo sapiens), sequence (P35869 whole entry, looked up): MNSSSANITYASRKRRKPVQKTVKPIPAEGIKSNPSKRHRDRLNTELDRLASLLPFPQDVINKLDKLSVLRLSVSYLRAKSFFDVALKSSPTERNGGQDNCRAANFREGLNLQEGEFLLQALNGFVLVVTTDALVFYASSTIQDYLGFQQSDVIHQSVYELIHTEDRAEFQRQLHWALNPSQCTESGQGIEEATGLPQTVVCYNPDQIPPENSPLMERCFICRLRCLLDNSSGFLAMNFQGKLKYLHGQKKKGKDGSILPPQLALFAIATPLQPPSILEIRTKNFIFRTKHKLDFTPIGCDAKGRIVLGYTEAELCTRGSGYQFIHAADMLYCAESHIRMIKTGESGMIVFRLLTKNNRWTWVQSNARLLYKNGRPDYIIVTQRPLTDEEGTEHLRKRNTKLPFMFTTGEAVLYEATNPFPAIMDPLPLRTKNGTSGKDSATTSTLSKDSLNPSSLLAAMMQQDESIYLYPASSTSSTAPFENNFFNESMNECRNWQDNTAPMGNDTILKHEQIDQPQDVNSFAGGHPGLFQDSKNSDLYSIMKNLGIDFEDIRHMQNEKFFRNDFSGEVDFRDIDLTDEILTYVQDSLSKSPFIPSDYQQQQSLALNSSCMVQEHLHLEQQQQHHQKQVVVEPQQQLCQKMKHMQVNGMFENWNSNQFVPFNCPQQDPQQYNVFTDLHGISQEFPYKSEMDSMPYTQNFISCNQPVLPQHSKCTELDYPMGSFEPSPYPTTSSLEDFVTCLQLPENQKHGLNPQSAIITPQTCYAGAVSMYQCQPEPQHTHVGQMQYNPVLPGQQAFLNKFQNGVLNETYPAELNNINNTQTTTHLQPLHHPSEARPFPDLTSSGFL
Procedure, shortened: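 Endogenous factor activity is tracked through cis-promoter reporter units transfected into HepG2 cells. Transcript levels at 24 h are read by fluorescent RT-PCR and capillary electrophoresis, with activity in either direction scored relative to DMSO.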

[16] = ATG_AP_1_CIS: Attagene CIS-FACTORIAL HepG2 Assay for human Activator Protein 1 (AP-1) (AID 2282931); details: HepG2 Attagene cis-factorial AP-1 reporter mRNA; actives raise or lower the signal
Procedure, shortened: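 HepG2, transient cis-reporter transfection; 24 h; readout RT-PCR/CE fluorescence; DMSO baseline, gain and loss fitted.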

[17] = ATG_AP_2_CIS: Attagene CIS-FACTORIAL HepG2 Assay for human Activator Protein 2 (AP-2) (AID 2282932); details: HepG2 AP-2 cis-reporter, Attagene transcription factor profiling; actives raise or lower the signal
Procedure, shortened: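 Liver-derived HepG2 line, cis-reporter system measuring endogenous factors; 24 h dosing; reporter mRNA detected by fluorescent RT-PCR and capillary electrophoresis.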

[18] = ATG_BRE_CIS: Attagene CIS-FACTORIAL HepG2 Assay for human Bone Morphogenetic Protein (BMP) Response Element (BRE) (AID 2282933); details: HepG2 BMP response element reporter, Attagene transcription factor profiling; actives raise or lower the signal
Procedure, shortened: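 A HepG2 multiplex reporter system measured inducible reporter mRNA 24 h post-dosing. Detection: RT-PCR, 6-FAM primer extension, HpaI digestion, capillary electrophoresis. Activity fitted bidirectionally relative to DMSO.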

[19] = target: Retinoic acid receptor alpha (Homo sapiens) (UniProt P10276); assay: ATG_DR5_RAR_CIS: Attagene CIS-FACTORIAL HepG2 Assay for human Retinoic Acid Receptor Alpha (RARE), DR5 submotif (AID 2282934); details: HepG2 Attagene cis-factorial RARE DR5 reporter, mRNA; actives raise or lower the signal
Retinoic acid receptor alpha (Homo sapiens), sequence (P10276 whole entry, looked up): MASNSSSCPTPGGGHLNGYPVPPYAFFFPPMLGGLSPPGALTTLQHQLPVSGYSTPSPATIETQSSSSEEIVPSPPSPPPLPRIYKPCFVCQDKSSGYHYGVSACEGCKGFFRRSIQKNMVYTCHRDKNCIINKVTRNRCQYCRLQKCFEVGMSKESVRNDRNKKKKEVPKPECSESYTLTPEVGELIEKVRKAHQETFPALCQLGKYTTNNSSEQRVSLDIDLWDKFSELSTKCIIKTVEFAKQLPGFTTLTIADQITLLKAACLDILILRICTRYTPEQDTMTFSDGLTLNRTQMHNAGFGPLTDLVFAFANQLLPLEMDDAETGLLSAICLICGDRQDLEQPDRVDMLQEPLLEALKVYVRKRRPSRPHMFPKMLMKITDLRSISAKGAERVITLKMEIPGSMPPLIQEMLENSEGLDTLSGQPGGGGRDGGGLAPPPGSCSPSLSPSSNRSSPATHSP
Procedure, shortened: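 After 24 h of chemical exposure, transiently transfected HepG2 cells were lysed for total RNA; the DR5-regulated reporter transcript was quantified via RT-PCR and capillary electrophoresis, with activity fitted bidirectionally against DMSO.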

Measured: AC50

C=C(C)CN(CC)c1c([N+](=O)[O-])cc(C(F)(F)F)cc1[N+](=O)[O-]
active: [1] 105 µM | [5] 135 µM | [14] 50 µM
not listed: [19]
inactive: all other assays above

CCSC(=O)N1CCCCCC1
inactive: all assays above

CCOc1nc(F)cc2nc(S(=O)(=O)Nc3c(Cl)cccc3Cl)nn12
not listed: [19]
inactive: all other assays above

COCC(=O)N(c1c(C)cccc1C)C(C)C(=O)OC (stereo unspecified)
active: [15] 81.7 µM | [18] 50 µM
not listed: [19]
inactive: all other assays above

CN/C(=N\[N+](=O)[O-])NCc1cnc(Cl)s1
inactive: all assays above

CC1(C)CON(Cc2ccccc2Cl)C1=O
inactive: all assays above
